Bioassay records: PubChem, several laboratories
Most compounds without a hit are left out; they make up all but 3.7% or so of the library.
BoNT A protease: BoNT A light chain protease inhibition | multiplex microsphere protease substrate cleavage, flow cytometry | hit rate 0.17% among 360,000 | AID 588499 | inhibition, % at 10 µM; further: plate controls were buffer without enzyme for full effect and enzyme alone for no effect
Anthrax LF inh2: anthrax lethal factor protease inhibition; P15917; multiplex microsphere protease cleavage assay, LF; inhibition, % at 10 µM; hit rate 0.12% among 360,000; AID 588501; further: plate controls were buffer without enzyme for full effect and enzyme alone for no effect
MazEF act: MazEF (E. coli) toxin RNase activation. P0AE70. FAM/BHQ RNA-DNA oligo cleavage fluorescence, 5 h. activation, % at 20 µM. hit rate 0.32% among 350,000; in the data active means activation above about 50%
Target sequence (P0AE70 whole entry, looked up): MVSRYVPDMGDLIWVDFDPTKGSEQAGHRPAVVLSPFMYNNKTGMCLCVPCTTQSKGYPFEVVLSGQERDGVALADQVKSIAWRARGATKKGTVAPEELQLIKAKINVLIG
BoNT-F LC inh: BoNT F light chain protease inhibition | Multiplex microsphere protease cleavage assay, flow cytometry | inhibition, % at 10 µM | hit rate 0.22% among 360,000; in the data active means inhibition above about 35%, passing the limit was not always enough; inconclusive means no clear call, values can overlap the other calls; further: plate controls were buffer without enzyme for full effect and enzyme alone for no effect
Bead autofluor: flagged as autofluorescent in microsphere protease counterscreen; compound autofluorescence counterscreen, microsphere flow cytometry; hits give high values; fluorescence intensity (no concentration beside the values); hit rate 3.1% among 360,000; in the data active means fluorescence intensity above about 16000; inconclusive means no clear call, values can overlap the other calls
* hit, by the source's call; i = inactive; ? = inconclusive; / = no result given. Unless noted, no stated cut-off is given here; in the data, active means inhibition above about 30%; inconclusive means no clear call, values can overlap the other calls; inactive means below that.

SMILES | BoNT A protease | Anthrax LF inh2 | MazEF act | BoNT-F LC inh | Bead autofluor
CC(C)CNC(=O)CSc1nc(-c2cccs2)cc(C(F)(F)F)n1 | 0 | -7 | 8 | 38* | 3637
COc1cccc(N2CCN(C(=O)c3[nH]c(C)c(C(C)=O)c3C)CC2)c1 | -1 | -2 | 0 | -3 | 4014
c1ccc(CSc2nnc(-c3cccs3)n2Cc2ccco2)cc1 | -5 | -1 | 8 | -7 | 20965*
CCCc1c(O)nc(SCCN(CC)CC)n(C(=O)c2ccccc2)c1=O | -3 | 0 | 2 | -5 | 23987*
N=C1/C(=C/c2cccn2-c2ccc([N+](=O)[O-])cc2)C(=O)N=C2SC=CN12 | 1 | 2 | -6 | -4 | 2067
Nc1cc(=O)n(Cc2ccco2)c(=S)[nH]1 | 0 | 8 | 5 | 2 | 3738
CC(=O)N1CCN(c2ccc(NC(=O)c3ccc4c(c3)OCCO4)cc2)CC1 | 2 | -5 | 8 | -8 | 8819
Cc1cc2c(c(SCC(=O)N(C)c3ccccc3)n1)C(=O)OC2 | 1 | -2 | 3 | 22 | 4182
CCCCC[C@@H]1[C@H]2[C@H]3C(=O)N(c4ccccc4)C(=O)[C@H]3CC(=O)[C@H]2[C@H](c2ccccc2)N1S(=O)(=O)c1ccc(C)cc1 | 0 | -2 | / | -3 | 5866
COC(=O)c1sccc1NC(=O)c1ccc(C)o1 | 0 | -1 | 2 | -14 | 4838
O=C(Nc1ccccc1Oc1ccccc1)c1cccc([N+](=O)[O-])c1 | ? | -1 | -7 | -3 | 20430*
CC12CCC(C(=O)NCc3ccc(Cl)cc3)(OC1=O)C2(C)C (centres undefined) | -3 | 3 | 4 | -3 | 21504*
CCOC(=O)c1cc2occc2n1Cc1ccc(F)cc1 | 0 | -5 | 4 | 0 | 2620
NS(=O)(=O)c1ccc(CCNC(=O)COC(=O)C2COc3ccccc3O2)cc1 (centres undefined) | 0 | -9 | 9 | -6 | 3882
Cc1ccc(Nc2nc(C)cc(C)c2C#N)c(C)c1 | 0 | 0 | 1 | -5 | 4220
Cc1ccc(NC(=S)NCCCN2CCOCC2)cc1C | 0 | 3 | 2 | -2 | 4354
Nc1ccnn1C1CCNCC1 | 8 | 2 | -5 | 13 | 19137*
CN(C)c1ccc(-c2noc(C3CCN(S(=O)(=O)c4ccc(C(=O)O)cc4)CC3)n2)cc1 | ? | -4 | -8 | 4 | 22586*
Clc1cccc(Oc2ncc(CN3CCOCC3)s2)c1 | 2 | 1 | 3 | 4 | 21630*
CNc1c([N+](=O)[O-])cnn1-c1ccc(Cl)cc1Cl | -5 | -3 | 8 | -10 | 18639*
COc1ccccc1N1CCN(Cc2ccc(Br)s2)CC1 | 0 | -3 | -10 | 1 | 20319*
C=CCN1C(=O)/C(=C\C=C2\N(C)c3ccccc3C2(C)C)SC1=S | 41* | 23 | i | 10 | 4733
c1ccc(N2CCN(c3c4c(nc5ncnn35)CCC4)CC2)cc1 | 3 | -1 | 2 | 6 | 21815*
CC(=Nc1ccccc1)C1=C(O)CC(C)(C)CC1=O | -1 | -10 | 1 | -8 | 4531
Cc1cc(/C=C(\C#N)C(=O)Nc2ccccc2)c(C)n1-c1ccc2c(c1)OCO2 | -4 | -2 | -9 | -9 | 20884*
SMILES | BoNT A protease | Anthrax LF inh2 | MazEF act | BoNT-F LC inh | Bead autofluor
CCOc1ccc(S(=O)(=O)NCc2cccs2)cc1 | 0 | -3 | 1 | -3 | 11352
CS(=O)(=O)c1nc(S(=O)(=O)c2ccc(Cl)cc2)c(NCCN2CCOCC2)s1 | 11 | 7 | 10 | 12 | 4682
CCn1c(NC(=O)c2cccs2)c(-c2cccs2)c(=O)c2ccccc21 | ? | 1 | 5 | 4 | 20705*
Cc1ccc(C)c(NC(=O)CSc2nnc(-c3ccncc3)n2N)c1 | -5 | 0 | -6 | -5 | 21109*
CC(C)CNC(=O)C(=O)NNC(=O)C1CCCCC1 | -5 | 0 | -5 | -3 | 21511*
Cc1ccc(NC2CCCN(C(=O)CSc3ccncc3)C2)cc1C (centres undefined) | 1 | -1 | 3 | -2 | 5446
FC(F)Oc1ccc(NC(=S)NCc2ccccc2)cc1 | 0 | -1 | 2 | -5 | 2034
Cc1ccc(C(=O)Cc2ccccc2)o1 | 0 | -1 | 5 | -8 | 4342
S=C(NCc1cccs1)Nc1cccc(Cl)c1 | -11 | -6 | -5 | -14 | 18567*
Cc1cc(C(=O)N2CCC2(C)C(=O)Nc2cccc3ccccc23)nn1C (centres undefined) | 0 | -3 | / | -2 | 3999
N#CCC1(O)C(=O)N(Cc2ccccc2)c2ccccc21 (centres undefined) | 0 | -10 | / | -5 | 5589
O=S(=O)(c1ccc(F)cc1)N1CCN(c2ccccn2)CC1 | -2 | 4 | 10 | -6 | 4180
CCCC(O)(c1ccc(CC)cc1)C(CN1CCOCC1)c1ccccc1 (centres undefined) | -4 | -14 | -9 | 20 | 3838
CC(=O)NC(CCc1ccc(Cl)c(Cl)c1)c1cccc(O)c(=O)c1 (centres undefined) | 0 | 0 | -6 | 0 | 4041
Cc1cc2ncn(-c3ncnc4scc(-c5ccccc5)c34)c2cc1C | ? | 0 | 2 | -5 | 24244*
O=C(CCCC(=O)OCC(=O)c1ccc(F)cc1)Nc1cc(C(F)(F)F)ccc1Cl | ? | -2 | -10 | -6 | 20642*
CCN1CCN(c2nc3ccccn3c(=O)c2/C=C(\C#N)S(=O)(=O)c2ccccc2)CC1 | ? | 33* | 0 | ? | 4035
Cc1c(C(=O)NCc2ccccc2F)oc2ccccc12 | 0 | 5 | -4 | 3 | 6288
CN(C)N=Nc1ccc(S(=O)(=O)N2CCSC2C(=O)O)cc1 (centres undefined) | ? | -3 | 2 | -10 | 25952*
Cc1ccc(S(=O)(=O)N(C)c2ccccc2)cc1 | 0 | -1 | 0 | 2 | 3796
CC(C)n1nnnc1C1c2ccccc2C(=O)N1CCCn1ccnc1 (centres undefined) | 0 | -3 | / | -17 | 6150
CCOC(=O)[C@]12CCC=C1N(Cc1ccc(Cl)cc1Cl)C(=O)[C@H](CC(=O)NCCCN1CCCC1=O)C2 | 0 | -2 | / | 1 | 4171
COc1cccc(C(NC(C)=O)c2nc(-c3ccc4ccccc4c3)cs2)c1 (centres undefined) | 0 | -6 | / | 0 | 3799
COc1ccc(C(=O)NCc2cccnc2)cc1OC | 1 | 0 | 1 | -2 | 22834*
